In PubChem BioAssay (NCATS):
Records with an inconclusive call do not appear. Calls of active or inactive are those of the source. The call rests on the fitted dose curve; in most records, active means well fitted inhibition curve with a large enough effect; inconclusive means small, poorly fitted or top-dose-only effect; inactive means flat fitted curve, though single readings scatter.

Experiments:
Assay in all cases: qHTS profiling for inhibitors of Plasmodium falciparum proliferation (AID 504749); further: nearly all actives have a fitted effect of over 60% in size
[1] = test system: ATS95; conditions: P. falciparum in erythrocytes, SYBR Green DNA, 72 h; series mostly up to 12.8 µM
In short: (§1)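 Infected RBCs, 0.3% parasitemia/2.5% Hct final; cpd 72 h, 37 C, 5% CO2; lysis buffer with saponin/triton/SYBR Green I, o/n RT dark; FI 485/535; norm. to artemisinin (0.29 uM) and DMSO.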

[2] = test system: C2A; conditions: P. falciparum in erythrocytes, SYBR Green DNA, 72 h; series mostly up to 12.8 µM
In short: as §1

[3] = test system: CP215; conditions: P. falciparum in erythrocytes, SYBR Green DNA, 72 h; series mostly up to 28.7 µM
In short: as §1

[4] = test system: CP237; conditions: P. falciparum in erythrocytes, SYBR Green DNA, 72 h; series mostly up to 12.8 µM
In short: as §1

[5] = test system: CP238; conditions: P. falciparum in erythrocytes, SYBR Green DNA, 72 h; series mostly up to 12.8 µM
In short: as §1

[6] = test system: CP250; conditions: P. falciparum in erythrocytes, SYBR Green DNA, 72 h; series mostly up to 12.8 µM
In short: as §1

[7] = test system: CP252; conditions: P. falciparum in erythrocytes, SYBR Green DNA, 72 h; series mostly up to 12.8 µM
In short: as §1

[8] = test system: CP256; conditions: P. falciparum in erythrocytes, SYBR Green DNA, 72 h; series mostly up to 12.8 µM
In short: as §1

[9] = test system: CP265; conditions: P. falciparum in erythrocytes, SYBR Green DNA, 72 h; series mostly up to 12.8 µM
In short: as §1

[10] = test system: CP266; conditions: P. falciparum in erythrocytes, SYBR Green DNA, 72 h; series mostly up to 28.7 µM
In short: as §1

[11] = test system: CP269; conditions: P. falciparum in erythrocytes, SYBR Green DNA, 72 h; series mostly up to 12.8 µM
In short: as §1

[12] = test system: CP325; conditions: P. falciparum in erythrocytes, SYBR Green DNA, 72 h; series mostly up to 12.8 µM
In short: as §1

[13] = test system: CP329; conditions: P. falciparum in erythrocytes, SYBR Green DNA, 72 h; series mostly up to 12.8 µM
In short: as §1

[14] = test system: CP335; conditions: P. falciparum in erythrocytes, SYBR Green DNA, 72 h; series mostly up to 12.8 µM
In short: as §1

[15] = test system: Dd2; conditions: P. falciparum in erythrocytes, SYBR Green DNA, 72 h; series mostly up to 12.8 µM
In short: as §1

[16] = test system: ECU; conditions: P. falciparum in erythrocytes, SYBR Green DNA, 72 h; series mostly up to 12.8 µM
In short: as §1

[17] = test system: P93_24; conditions: P. falciparum in erythrocytes, SYBR Green DNA, 72 h; series mostly up to 12.8 µM
In short: as §1

[18] = test system: PAD; conditions: P. falciparum in erythrocytes, SYBR Green DNA, 72 h; series mostly up to 12.8 µM
In short: as §1

[19] = test system: PC26; conditions: P. falciparum in erythrocytes, SYBR Green DNA, 72 h; series mostly up to 12.8 µM
In short: as §1

[20] = test system: SC27B; conditions: P. falciparum in erythrocytes, SYBR Green DNA, 72 h; series mostly up to 12.8 µM
In short: as §1

Measured: Potency
Potency means the concentration at half of the fitted maximal effect.

Cc1cc(/C=C\c2ccc3cc(N(C)C)ccc3[n+]2C)c(C)n1-c1ccccc1
active: [1] 1580 nM | [2] 2510 nM | [3] 3220 nM | [4] 562 nM | [5] 1580 nM | [6] 2820 nM | [7] 3550 nM | [8] 1580 nM | [9] 2510 nM | [10] 2870 nM | [11] 2560 nM | [12] 2560 nM | [13] 2030 nM | [14] 572 nM | [15] 398 nM | [16] 2510 nM | [17] 708 nM | [18] 3160 nM | [19] 3610 nM | [20] 2510 nM
